PubChem BioAssay (NCATS)
“And” between values parts separate entries of the source, which are not always exact repeats. Equal entries are not always repeated.

biological target: Cytochrome P450 3A4 (Homo sapiens) (UniProt P08684); assay: qHTS Assay for Activators of Cytochrome P450 3A4 (AID 885); settings: recombinant CYP3A4, Luciferin-PPXE luminescence, 60 min; series mostly up to 57.1 µM; note: nearly all actives have a fitted effect of over 65% in size
How it was run: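 Quantitative HTS format: compounds preincubated with 20nM human CYP3A4 and Luciferin-PPXE substrate at KM, reaction started by NADPH regeneration, stopped after 60 min, luciferase luminescence read 20 min later.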

Chain of Cytochrome P450 3A4 (Homo sapiens) (P08684 whole entry, looked up): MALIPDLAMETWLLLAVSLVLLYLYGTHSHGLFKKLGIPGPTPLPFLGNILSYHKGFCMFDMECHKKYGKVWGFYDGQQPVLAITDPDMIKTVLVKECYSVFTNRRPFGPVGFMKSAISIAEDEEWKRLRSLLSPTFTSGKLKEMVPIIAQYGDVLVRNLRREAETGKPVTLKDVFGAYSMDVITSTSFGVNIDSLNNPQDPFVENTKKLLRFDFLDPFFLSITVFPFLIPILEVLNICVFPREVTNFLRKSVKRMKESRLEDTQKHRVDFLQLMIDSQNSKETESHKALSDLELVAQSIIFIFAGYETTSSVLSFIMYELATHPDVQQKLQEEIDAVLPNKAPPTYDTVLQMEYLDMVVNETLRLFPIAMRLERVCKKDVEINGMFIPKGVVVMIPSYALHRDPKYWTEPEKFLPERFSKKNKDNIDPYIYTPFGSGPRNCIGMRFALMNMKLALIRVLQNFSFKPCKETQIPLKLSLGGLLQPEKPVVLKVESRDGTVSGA

Activity change, positive = activation, inactive:
CCc1cc2c(nc1CC)CCN(CC/C(C)=N/OC[C@@H](O)[C@@H]1O[C@@H]3OC(C)(C)O[C@@H]3[C@H]1O)C2 -30.5% [at 11.4 µM]
C=CCOC(=O)C(C(C)=O)C(NC(=O)OC)c1ccco1 (centres undefined) -42.1% [at 11.4 µM]
CC1CCC2C(=O)N3C(CCC(C)C3c3ccccc3Br)C(=O)N2C1c1ccc(C#CCN(C)C)cc1 (centres undefined) -38.2% [at 11.4 µM]
CC1CCC2C(=O)OC(CN3C(=O)c4ccccc4C3=O)CN2C1c1ccc(Br)cc1 (centres undefined) -55.7% [at 11.4 µM]
COC(=O)C1=C(C)N(Cc2ccccc2)c2c(C(=O)OC)c(C(=O)OC)c(C(=O)OC)c(=O)n2C1c1ccccc1 (centres undefined) -58.7% [at 11.4 µM] and -55.1% [at 11.4 µM]
C/C(CCN1CCc2nc(-c3ccccc3)c(-c3ccccc3)cc2C1)=N\OC[C@@H](C)[C@H](OCc1ccccc1)C(C)C -51.7% [at 11.4 µM]
C[C@@H]1O[C@H]2C3=C(C(=O)[C@H]4O[C@@H]4[C@H]3O)[C@@H]1[C@@H]1[C@@H](C)OC=C3[C@H](O)[C@H]4O[C@@H]4/C(=N\OCc4ccccc4)[C@]312 -31.8% [at 11.4 µM]
CC/C=C\CC[C@H](OC(=O)c1ccc(Br)cc1)C1=CCCCC1=O -40.7% [at 11.4 µM]
CC(=O)OC[C@@H]1O[C@H](C/C=N\OCC[C@H]2C=C[C@H](OC(C)=O)[C@@H](COC(C)=O)O2)C=C[C@@H]1OC(C)=O -31% [at 11.4 µM]
